Compound activity as filed in PubChem.
MITF primary: MITF inhibitors, primary screen, biochemical, AlphaScreen, human; Microphthalmia-associated transcription factor (Homo sapiens), O75030; AlphaScreen MITF homodimerization, bead proximity signal; inhibition, % at 2.6 µM; hit rate 0.91% among 650,000; AID 1259374, 2018; in the data active = inhibition above about 50%
GPR151 activ: activators of human GPR151, primary screen, cell-based, PathHunter beta-arrestin, luminescence; G-protein coupled receptor 151 (Homo sapiens), Q8TDV0; PathHunter beta-arrestin GPR151 cells; activation, % at 11.2 µM; hit rate 1% among 650,000; in the data active = activation above about 4.9%
TEAD-YAP block: TEAD-YAP interaction inhibition, primary screen, TEAD-YAP interaction inhibitor project, luminescence, HEK-TIYL cells | inhibition, % at 9.12 µM | hit rate 1.4% among 640,000 | AID 1259422, 2018 | TEAD-Gal4/YAP UAS-luciferase luminescence; in the data active = inhibition above about 32%
FBW7 activator: FBW7 E3 ligase activators, primary screen, biochemical, AlphaScreen, human; F-box/WD repeat-containing protein 7 (Homo sapiens), Q969H0; hit rate 0.13% among 650,000; AlphaScreen FBW7–phospho-cyclin E peptide binding, activator screen; normalized activity (activation), % at 26.1 µM; in the data active = normalized activity above about 1.9%;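 also: purified mutant Fbw7 with reduced substrate affinity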
Target sequence (Q969H0 whole entry, looked up): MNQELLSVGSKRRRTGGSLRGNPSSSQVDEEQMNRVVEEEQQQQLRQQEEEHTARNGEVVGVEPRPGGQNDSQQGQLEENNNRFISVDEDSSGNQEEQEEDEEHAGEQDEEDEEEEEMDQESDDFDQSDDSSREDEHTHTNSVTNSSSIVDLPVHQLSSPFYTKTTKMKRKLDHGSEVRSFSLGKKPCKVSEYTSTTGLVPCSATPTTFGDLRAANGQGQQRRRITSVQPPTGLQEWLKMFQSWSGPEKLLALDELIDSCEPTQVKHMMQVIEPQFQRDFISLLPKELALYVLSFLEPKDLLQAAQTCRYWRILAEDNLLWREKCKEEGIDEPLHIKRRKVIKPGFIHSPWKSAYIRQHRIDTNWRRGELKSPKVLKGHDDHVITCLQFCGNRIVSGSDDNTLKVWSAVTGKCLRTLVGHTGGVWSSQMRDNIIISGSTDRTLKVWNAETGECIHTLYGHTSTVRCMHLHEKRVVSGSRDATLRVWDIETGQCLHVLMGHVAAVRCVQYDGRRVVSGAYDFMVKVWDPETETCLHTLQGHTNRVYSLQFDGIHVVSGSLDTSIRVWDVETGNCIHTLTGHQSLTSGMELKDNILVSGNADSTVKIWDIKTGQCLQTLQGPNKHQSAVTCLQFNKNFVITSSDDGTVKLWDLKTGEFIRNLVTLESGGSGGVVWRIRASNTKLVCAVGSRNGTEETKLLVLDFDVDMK
GPR151 confirm: GPR151 activators, triplicate retest, confirmation, cell-based, PathHunter beta-arrestin, luminescence | shares compounds with GPR151 activ | GPR151 PathHunter beta-arrestin cells, 90 min; % of EA-reagent control over plate median | activation, % at 11.2 µM | 6,700 tested, under 10 active;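 active = mean percent activation across replicates above the confirmation screen cutoff of 4.91%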
GPR119 counter: GPR119 activators in beta-arrestin cells, counter-screen for GPR151 activator project, cell-based, PathHunter beta-arrestin, luminescence, triplicate. shares compounds with GPR151 activ. 90 min; 0 = compound-well median, 100 = enzyme-acceptor control. activation, % at 11.2 µM. hit rate 0.3% among 6,700;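 active = mean percent activation in the counterscreen above 29.09%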;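 also: counterscreen on off-target GPR119 to flag nonselective hits from the GPR151 activator screen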
Each line names hits and unclear results; the compound was inactive in the other large screens (follow-up assays come after a bar, where shown); ! = not confirmed by another sample. This is a sample that favours compounds with a hit; in the whole collection about 3.5% have one here.

Cc1nnc2c(N3CCN(c4ccccn4)CC3)nc3ccccc3n12	GPR151 activ 6.2 | GPR151 confirm inactive | GPR119 counter inactive
O=C(NCc1nc(-c2ccncc2)n[nH]1)C(c1ccccc1)C1CCCCC1 (stereo not given)	GPR151 activ 7.1 | GPR151 confirm inactive | GPR119 counter inactive
CCc1ccccc1NS(=O)(=O)c1ccc2oc(=O)ccc2c1	GPR151 activ 13 | GPR151 confirm inactive | GPR119 counter inactive
Cc1cc(C(=O)N/N=C/c2ccccc2F)n[nH]1	GPR151 activ 9.8 | GPR151 confirm inactive | GPR119 counter inactive
Cc1c(Cl)cccc1NC(=O)/C(C#N)=C/c1ccc(OCC(N)=O)cc1	none
N#Cc1ccccc1OCC(=O)N=Nc1c(O)[nH]c2ccccc12	GPR151 activ 6.0 | GPR151 confirm inactive | GPR119 counter inactive
COc1cc(/C=N/Nc2nnc(C(C)(C)C)c(=O)[nH]2)cc(OC)c1OC	GPR151 activ 6.1 | GPR151 confirm inactive | GPR119 counter inactive
O=[N+]([O-])c1cc(/C=N/n2cnnc2)c(O)c2ccccc12	none
CCOc1cc(/C=C2/C(=N)N3N=C(C(C)C)SC3=NC2=O)ccc1OCc1ccccc1	none
CC(C)(C)c1nn2cnnc2n(/N=C/c2ccccc2O)c1=O	GPR151 activ 5.9 | GPR151 confirm inactive | GPR119 counter inactive
CCOCCCNC(=O)c1ccc2c(c1)nc(C)n2-c1cc(C)ccc1OC	none
Cc1cc(C)cc(N=C2NC(=O)/C(=C/c3ccc(OCc4ccc(Br)cc4)cc3)S2)c1	GPR151 activ 5.7 | GPR151 confirm inactive | GPR119 counter inactive
COc1ccccc1NC(=O)CC(c1ccccc1)c1ccc(C)cc1O (stereo not given)	none
CC(C)(C)CN1CCCC(CNS(=O)(=O)c2cccc3cccnc23)C1 (stereo not given)	GPR151 activ 6.4 | GPR151 confirm inactive | GPR119 counter inactive
O=c1[nH]nc(N/N=C/c2c(O)ccc3ccccc23)c(=O)[nH]1	none
CCCCC[C@H](O)/C=C/[C@H]1C=CC(=O)[C@H]1C/C=C\CCCC(=O)O	GPR151 activ 5.8 (no result: TEAD-YAP block, FBW7 activator) | GPR151 confirm inactive | GPR119 counter inactive
Clc1ccc(-n2cc(-c3ccccc3)c3c(NCCCN4CCOCC4)ncnc32)cc1	none
CC(C)(C)OC(=O)NNC(=O)/C=C/c1cc(Br)ccc1F	GPR151 activ 5.2 | GPR151 confirm inactive | GPR119 counter inactive
COc1cc(/C=C(\C#N)C(=O)NC2CCCCC2C)cc(Cl)c1O (stereo not given)	none
O=C(NC1CC1)c1cnc(Nc2ccc(C(F)(F)F)cc2)s1	GPR151 activ 4.9 | GPR151 confirm inactive | GPR119 counter inactive
Oc1ccc(Cl)cc1/C=N\Nc1nncc(-c2ccccc2)n1	GPR151 activ 7.4 | GPR151 confirm inactive | GPR119 counter inactive
COc1ccc(/C=N/NC(=O)COc2cccc(C)c2)cc1O	GPR151 activ 14.1 | GPR151 confirm inactive | GPR119 counter inactive
CCn1c(N)c(C(=O)N2CCCCC2)sc1=S	GPR151 activ 5.4 | GPR151 confirm inactive | GPR119 counter inactive
CCOC(=O)[C@H](CCc1ccccc1)N[C@@H](C)C(=O)N1[C@H](C(=O)O)C[C@@H]2CCC[C@@H]21	GPR151 activ 7.0! | GPR151 confirm inactive | GPR119 counter inactive
COc1ccc(C(=O)Cn2c(=N)n(C)c3ccccc32)cc1	none
COc1cc(NC(=O)c2ccc([N+](=O)[O-])cc2Cl)ccc1NC(=O)C(C)C	none
Cc1nnc(NC(=O)CSc2cn(Cc3ccccc3C)c3ccccc23)s1	none
CC(C)c1ccc(N(C)S(=O)(=O)c2ccc3[nH]cc(C(=O)NCc4ccco4)c(=O)c3c2)cc1	none
Cc1nc(N2CCN(C)CC2)c2c(C)c(C(=O)N3CCC(Cc4ccccc4)CC3)sc2n1	GPR151 activ 7.1 | GPR151 confirm inactive | GPR119 counter inactive
NNc1nc(N2CCOCC2)nc(N(c2ccccc2)c2ccccc2)n1	GPR151 activ 9.0 | GPR151 confirm inactive | GPR119 counter inactive
Cc1nc2sc(C(=O)c3ccc(Br)cc3)c(N)c2c(C)c1CC(=O)c1ccccc1	GPR151 activ 7.0 | GPR151 confirm inactive | GPR119 counter inactive
Cc1ccc(C(=O)NC(Cc2c[nH]c3ccccc23)C(=O)O)cc1 (stereo not given)	none
Cc1c(Cl)cccc1-n1c(SC(C)C(=O)NC(N)=O)nnc1-c1ccncc1 (stereo not given)	none
COc1ccc(NC(=O)N2CCC(CN3CCOCC3)CC2)c(OC)c1	none
O=C(Nc1sc2c(c1C(=O)N1CCCCC1)CCCCC2)c1ccccc1F	none
CC(C)(C)OC(=O)N1CCCC(c2nc(-c3ccncc3)no2)C1 (stereo not given)	GPR151 activ 5.5 | GPR151 confirm inactive | GPR119 counter inactive
CNC(=O)c1cc(-c2ccc(C)cc2)nc2ccccc12	GPR151 activ 5.4 | GPR151 confirm inactive | GPR119 counter inactive
Cc1ccc(-c2nc3ccccc3o2)cc1N	none
Cc1ccc(NC(=O)C(=O)NCC2CCCN2S(=O)(=O)c2cccs2)cc1C (stereo not given)	none
O=C(Nc1cccc(C(F)(F)F)c1)Nc1nnc(N2CCCCCC2)s1	GPR151 activ 5.2 | GPR151 confirm inactive | GPR119 counter inactive
Brc1c(OCc2nc(-c3cccnc3)no2)ccc2ccccc12	GPR151 activ 7.1 | GPR151 confirm inactive | GPR119 counter inactive
Cc1cc(-c2ccccc2)n(-c2cc(Nc3ccccc3)ncn2)n1	GPR151 activ 5.1 | GPR151 confirm inactive | GPR119 counter inactive
O=C(CCC1(Cc2ccc(Cl)cc2)CCC(=O)N1)NCc1nc2c(s1)CCCC2 (stereo not given)	none
Cc1cc(C)c(C)c(OCCNC(C)(C)C)c1	none
CCOC(=O)N1CCC(Nc2c(NCCc3ccccc3)c(=O)c2=O)CC1	none
COCCCNc1c2c(nc3nnnn13)CCCC2	GPR151 activ 6.1 | GPR151 confirm inactive | GPR119 counter inactive
C/C(=N\NC(=O)c1ccc(F)cc1)c1ccccc1	GPR151 activ 5.4 | GPR151 confirm inactive | GPR119 counter inactive
Cc1cc(C)c(C(=O)N2CCC[C@@H]3CN(Cc4cccs4)CC[C@H]32)[nH]1	none
